The structures appear in SMILES notation. Structures can show the parent of a compound that is named as a salt. ± gives the standard deviation.

The experiment has as its system Jurkat. Kind of experiment: cell count relative to DMSO control (fraction of control); higher = more cells (less growth inhibition). The note with it: 48 h.
As to `Clc1ccc(CCC(Cn2ccnc2)Sc2c(Cl)cccc2Cl)cc1` (centres undefined) [Butoconazole Nitrate] (concentration: 25 µM), the cell count turned out to be 0.953 ± 0.094.
The figure for `Nc1ncnc2c1ncn2[C@@H]1O[C@H](CO)[C@@H](O)[C@H]1O` [Adenosine] (concentration: 25 µM) is 0.73 ± 0.082; for `Cc1c(O)cccc1C(=O)N[C@@H](CSc1ccccc1)[C@H](O)CN1C[C@H]2CCCC[C@H]2C[C@H]1C(=O)NC(C)(C)C` [Nelfinavir Mesylate] (concentration: 2.5 µM) it is 0.779 ± 0.084.
As for `Nc1ccn([C@@H]2O[C@H](CO)[C@@H](O)[C@@H]2O)c(=O)n1` [Cytarabine] (concentration: 25 nM), the figure is 0.297 ± 0.088.
The figure for `CC(=O)OC(C)C[N+](C)(C)C` (centres undefined) [Methacholine Chloride] (concentration: 25 µM) is 0.921 ± 0.049; for `O=C(O)C[C@H](O)C[C@H](O)/C=C/c1c(C2CC2)nc2ccccc2c1-c1ccc(F)cc1` [Pitavastatin Calcium] (concentration: 25 µM) it is 0.647 ± 0.065.
`COc1c(C)c2c(c(O)c1C/C=C(\C)CCC(=O)OCCN1CCOCC1)C(=O)OC2` [Mycophenolate Mofetil] (concentration: 25 µM) gave a cell count of 0.203 ± 0.039.
As for `C[C@@H](c1ncncc1F)[C@](O)(Cn1cncn1)c1ccc(F)cc1F` [Voriconazole] (concentration: 25 µM), the figure is 0.682 ± 0.1; as for `OC[C@@H](O)[C@@H](O)[C@H](O)[C@H](O)CO` [Mannitol] (concentration: 25 µM), 0.977 ± 0.097; as for `NS(=O)(=O)c1cc2c(cc1C(F)(F)F)NCNS2(=O)=O` [Hydroflumethiazide] (concentration: 25 µM), 0.681 ± 0.17.
Take `Oc1c(Cl)cc(Cl)c(Cl)c1Cc1c(O)c(Cl)cc(Cl)c1Cl` [Hexachlorophene] (concentration: 2.5 µM): the cell count was found to be 0.433 ± 0.035.
As for `Cc1cccc(C)c1OCC(=O)N[C@@H](Cc1ccccc1)[C@@H](O)C[C@H](Cc1ccccc1)NC(=O)[C@H](C(C)C)N1CCCNC1=O` [Lopinavir] (concentration: 25 µM), the figure is 0.373 ± 0.029; as for `O=c1n(CCCN2CCN(c3cccc(Cl)c3)CC2)nc2ccccn12` [Trazodone·HCl] (concentration: 25 µM), 0.878 ± 0.048.
As for `CCCc1nn(C)c2c(=O)[nH]c(-c3cc(S(=O)(=O)N4CCN(C)CC4)ccc3OCC)nc12` [Sildenafil Citrate] (concentration: 25 µM), the figure is 0.719 ± 0.22; as for `CN(CCOc1ccc(CC2SC(=O)NC2=O)cc1)c1ccccn1` (centres undefined) [Rosiglitazone] (concentration: 25 µM), 0.718 ± 0.069.
The figure for `COC1=CC(=O)C[C@@H](C)[C@]12Oc1c(Cl)c(OC)cc(OC)c1C2=O` [Griseofulvin] (concentration: 2.5 µM) is 0.865 ± 0.099.
In turn, `CC(C[N+](C)(C)C)OC(N)=O` (centres undefined) [Bethanechol Chloride] (concentration: 25 µM) displayed a cell count of 0.393 ± 0.12.
As for `CS(=O)(=O)OCCCCOS(C)(=O)=O` [Busulfan] (concentration: 25 µM), the figure is 0.343 ± 0.046; as for `O=C(N[C@H](CO)[C@H](O)c1ccc([N+](=O)[O-])cc1)C(Cl)Cl` [Chloramphenicol] (concentration: 25 µM), 0.819 ± 0.078.
The figure for `NS(=O)(=O)c1cc(C(=O)O)c(NCc2ccco2)cc1Cl` [Furosemide] (concentration: 25 µM) is 0.249 ± 0.11; for `Nc1nc(F)nc2c1ncn2[C@@H]1O[C@H](COP(=O)(O)O)[C@@H](O)[C@@H]1O` [Fludarabine Phosphate] (concentration: 2.5 µM) it is 0.378 ± 0.024.
Turning to `NC(=O)NO` [Hydroxyurea] (concentration: 25 µM), the cell count came out at 1.06 ± 0.099.
The figure for `O=S(=O)(O)CCS` [Mesna] (concentration: 25 µM) is 0.769 ± 0.16.
The figure for `Oc1ccc(C2CNCCc3c2cc(O)c(O)c3Cl)cc1` (centres undefined) [Fenoldopam Mesylate] (concentration: 25 µM) is 0.272 ± 0.13; for `CC1(C)O[C@@H]2[C@@H](CO[C@@]3(COS(N)(=O)=O)OC(C)(C)O[C@@H]23)O1` [Topiramate] (concentration: 25 µM) it is 1.14 ± 0.14.
For the molecule `Nc1ncn([C@H]2C[C@H](O)[C@@H](CO)O2)c(=O)n1` [Decitabine] (concentration: 2.5 µM), the cell count amounted to 0.363 ± 0.035.
As for `COC(=O)[C@H](c1ccccc1Cl)N1CCc2sccc2C1` [Clopidogrel Hydrogen Sulfate] (concentration: 25 µM), the figure is 0.942 ± 0.095; as for `Cc1nnc(SCC2=C(C(=O)O)N3C(=O)[C@@H](NC(=O)Cn4cnnn4)[C@H]3SC2)s1` [Cefazolin·Na] (concentration: 25 µM), 0.768 ± 0.013.
The figure for `Cc1ccnc2c1NC(=O)c1cccnc1N2C1CC1` [Nevirapine] (concentration: 25 µM) is 0.476 ± 0.11; for `C=CC[N+]1([C@H]2C[C@H]3[C@@H]4CC[C@H]5C[C@H](O)[C@@H](N6CCOCC6)C[C@]5(C)[C@H]4CC[C@]3(C)[C@H]2OC(C)=O)CCCC1` [Rocuronium Bromide] (concentration: 25 µM) it is 0.337 ± 0.086; for `CCCOc1ccc(C(=O)OCCN(CC)CC)cc1N` [Proparacaine·HCl] (concentration: 25 µM) it is 1.07 ± 0.05.
As for `C[N+](C)(C)CCOC(N)=O` [Carbachol (Carbamylcholine ) Chloride] (concentration: 25 µM), the figure is 1.13 ± 0.12; as for `C[N+]1(C)CCC(OC(=O)C(O)(c2ccccc2)C2CCCC2)C1` (centres undefined) [Glycopyrrolate Iodide] (concentration: 25 µM), 0.838 ± 0.061; as for `CC[C@]1(O)C[C@@H]2CN(CCc3c([nH]c4ccccc34)[C@@](C(=O)OC)(c3cc4c(cc3OC)N(C)[C@H]3[C@@](O)(C(=O)OC)[C@H](OC(C)=O)[C@]5(CC)C=CCN6CC[C@]43[C@@H]65)C2)C1` [Vinblastine Sulfate] (concentration: 25 nM), 0.0701 ± 0.058.
The molecule `C#C[C@]1(O)CC[C@H]2[C@@H]3CCC4=CCCC[C@@H]4[C@H]3C(=C)C[C@@]21CC` [Desogestrel] (concentration: 25 µM) gave a cell count of 1.03 ± 0.027.
`Cc1nccn1CC1CCc2c(c3ccccc3n2C)C1=O` (centres undefined) [Ondansetron] (concentration: 25 µM) displayed a cell count of 0.816 ± 0.074.
As for `CO[C@@]1(NC(=O)C2SC(=C(C(N)=O)C(=O)O)S2)C(=O)N2C(C(=O)O)=C(CSc3nnnn3C)CS[C@@H]21` (some centres undefined) [Cefotetan Disodium] (concentration: 25 µM), the figure is 0.831 ± 0.075; as for `Nc1c(CC(=O)O)cccc1C(=O)c1ccc(Br)cc1` [Bromfenac] (concentration: 25 µM), 1.05 ± 0.05; as for `CCOc1ccccc1OCCN[C@H](C)Cc1ccc(OC)c(S(N)(=O)=O)c1` [Tamsulosin·HCl] (concentration: 25 µM), 0.808 ± 0.079.

Source of the values: the supplement of paper PMC4709259.
